Assay outcomes as filed in PubChem BioAssay.
A selection: hits, their analogues and other compounds. The true share with any hit is near 7.6%.
SW480 rerep = A quantitative high throughput screen for small molecules that induce DNA re-replication in SW480 colon adenocarcinoma cells; AID 624297, 2012; 340,000 compounds, 1.8% hits; Potency, µM (highest dose often 46.1 µM), without a hit: top-dose re-replication activation, usual class: activators; SW480 DNA re-replication, Hoechst DNA content imaging, 48 h; also: potency is read from the fitted curve at half-maximal effect; % of control where 0% means no effect; nearly all actives have a fitted effect of over 55% in size
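First, 250 cells per well were seeded. Next, compound or vehicle (23 nL) was pinned in, plates sat 48 hr at 37 C. Finally Hoechst was added for 40 min before fluorescence scanning.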
KB-V1 MDR tox = qHTS assay for MDR1-selective chemotherapeutics: Primary screen using the drug-selected MDR subline cells KB-V1; KB-V1 MDR cells viability, CellTiter-Glo, 72 h; 400,000 compounds, 3.4% hits; AID 1347076, 2019; Potency, µM (doses to about 46.1 µM), hits mostly cytotoxic; also: potency is read from the fitted curve at half-maximal effect; % is scaled to controls: 0 for no effect and ±100 for the full control effect; nearly all actives have a fitted effect of over 60% in size
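Potencies derive from concentration-effect curves fitted to normalized luminescence (CellTiter-Glo) of KB-V1 cells treated for 72 h at 37 degrees C in phenol-red-free DMEM containing 10% FBS.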
KB-3-1 tox = qHTS assay for MDR1-selective chemotherapeutics: Primary screen using the parental adenocarcinoma cell KB-3-1 | Potency, µM (highest dose often 46.1 µM), hits mostly cytotoxic | 400,000 compounds, 1.4% hits | KB-3-1 viability, CellTiter-Glo ATP luminescence, 72 h; also: potency is read from the fitted curve at half-maximal effect; % is scaled to controls: 0 for no effect and ±100 for the full control effect; nearly all actives have a fitted effect of over 60% in size
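KB-3-1 cells, DMEM (no phenol red) + 10% FBS; compound by pin transfer, 72 h, 37 °C. Readout: CellTiter-Glo luminescence after 10 min. Data normalized, curve-fitted.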
MCF10A rereplic = A quantitative high throughput screen for small molecules that induce DNA re-replication in MCF 10a normal breast cells; Potency, µM (doses to about 46.1 µM), inactives show top-dose activity, positive = re-replication, most hits filed as activators; 350,000 compounds, 2.9% hits; MCF 10A DNA re-replication, Hoechst nuclear intensity, 48 h; AID 624296, 2012; also: potency is read from the fitted curve at half-maximal effect; % of control where 0% means no effect; nearly all actives have a fitted effect of over 50% in size
hERG WT inh = qHTS for Inhibitors of KCHN2 3.1: Wildtype qHTS; Voltage-gated inwardly rectifying potassium channel KCNH2 (Homo sapiens), Q12809; U2OS, BacMam KCNH2, thallium flux FluxOr; hits give low values; activity change, % at 1.84 µM; 340,000 compounds, 0.37% hits;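 active = maximum activity change below -70%; inconclusive = maximum activity change between -70% and -50%; inactive = maximum activity change above -50%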; also: % is scaled to controls: 0 for no effect and ±100 for the full control effect
Target sequence (Q12809 whole entry, looked up): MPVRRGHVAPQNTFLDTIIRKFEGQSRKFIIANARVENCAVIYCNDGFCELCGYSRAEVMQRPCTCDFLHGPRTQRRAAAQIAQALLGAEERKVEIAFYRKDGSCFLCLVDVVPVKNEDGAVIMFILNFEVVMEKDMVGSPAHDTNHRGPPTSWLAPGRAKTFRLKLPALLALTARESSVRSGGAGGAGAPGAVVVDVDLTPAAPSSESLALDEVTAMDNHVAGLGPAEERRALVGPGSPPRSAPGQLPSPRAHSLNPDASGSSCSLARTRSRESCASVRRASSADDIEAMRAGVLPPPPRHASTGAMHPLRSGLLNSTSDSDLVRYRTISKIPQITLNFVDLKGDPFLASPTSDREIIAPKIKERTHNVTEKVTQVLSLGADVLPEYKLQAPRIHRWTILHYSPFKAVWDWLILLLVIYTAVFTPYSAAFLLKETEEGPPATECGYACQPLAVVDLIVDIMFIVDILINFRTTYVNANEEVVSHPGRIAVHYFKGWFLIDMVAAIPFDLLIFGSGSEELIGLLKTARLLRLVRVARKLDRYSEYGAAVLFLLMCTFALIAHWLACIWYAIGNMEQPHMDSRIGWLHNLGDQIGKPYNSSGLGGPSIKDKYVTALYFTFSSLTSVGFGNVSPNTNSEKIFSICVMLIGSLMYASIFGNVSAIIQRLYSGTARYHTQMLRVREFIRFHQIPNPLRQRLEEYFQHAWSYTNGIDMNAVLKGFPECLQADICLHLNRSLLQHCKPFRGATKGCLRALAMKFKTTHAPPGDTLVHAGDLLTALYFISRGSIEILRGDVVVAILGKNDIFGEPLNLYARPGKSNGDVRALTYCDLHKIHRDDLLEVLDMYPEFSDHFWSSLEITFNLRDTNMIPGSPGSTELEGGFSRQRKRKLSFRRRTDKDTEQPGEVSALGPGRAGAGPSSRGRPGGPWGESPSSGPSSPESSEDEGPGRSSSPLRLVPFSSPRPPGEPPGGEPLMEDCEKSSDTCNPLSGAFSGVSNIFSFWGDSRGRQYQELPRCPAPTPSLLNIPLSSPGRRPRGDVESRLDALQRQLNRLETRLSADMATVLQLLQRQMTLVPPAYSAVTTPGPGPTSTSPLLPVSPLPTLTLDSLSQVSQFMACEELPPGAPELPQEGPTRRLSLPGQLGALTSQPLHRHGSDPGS
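U2OS cells transduced with wild-type KCNH2 virus are loaded with FluxOr dye for 45 min, and thallium flux is measured in kinetic reads before and after stimulation buffer. Rate constants are normalized to DMSO controls.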
KCNH2 3.1 inh = qHTS for Inhibitors of KCHN2 3.1: Mutant qHTS; U2OS KCNH2 3.1, thallium flux FluxOr; hits give low values; activity change, % (tested at about 1.8 µM); Potassium voltage-gated channel subfamily H member 2, brain isoform KCNH2 3.1 (human); 340,000 compounds, 0.95% hits; AID 720553, 2013;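 active = maximum activity change below -70%; inconclusive = maximum activity change from -70% to -50%; inactive = maximum activity change above -50%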;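 also: thallium influx rate constant from kinetic fluorescence after stimulation buffer; % is scaled to controls: 0 for no effect and ±100 for the full control effect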
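Thallium flux read-out: FluxOr dye with Red40 quencher in HBSS/HEPES, 45 min at RT. Rate constants from kinetic reads were normalized to positive and negative DMSO controls. Cells: U2OS virally expressing the 3.1 isoform.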
The depositor's hits bear a star; i = inactive; u = inconclusive; x = not tested or not shown; ! = a repeat was not active; [ ] = another dose, or the depositor's remark. Unless noted, calls follow the shape of the dose curve; as a rule, active = well fitted curve in the direction sought with a large enough effect; inconclusive = small, poorly fitted or top-dose-only effect, or another doubt; inactive = no such curve, though single readings can be large; an effect the other way counts as inactive or inconclusive.

SMILES	SW480 rerep	KB-V1 MDR tox	KB-3-1 tox	MCF10A rereplic	hERG WT inh	KCNH2 3.1 inh
CCCn1c2c(c(O)c(C(=O)NC)c1=O)CCCC2	-8%	i	i	3%	1	2
COc1ccccc1N1CCN(CC(=O)Nc2ccc3c(c2)OCCO3)CC1	15%	i	i	-18%	-45	-1
O=Cc1ccc(O)c2ncccc12	7.3µM*	u	6.5µM*	1.6µM*	2	12
Cc1cccc(C)c1NC(=O)CN1CCN(C(=O)CNC(=O)c2ccc(-c3ccccc3)cc2)CC1	x	18µM*	u	x	19	1
COc1ccc(-c2ccc3ncnc(NCCc4cnc[nH]4)c3c2)cc1OC	x	i	u	x	x	x
Cc1cc(NC(C)c2ccccc2)n2ncc(-c3ccccc3)c2n1 (centres undefined)	13%	i	u	u	0	-3
CCOC(=O)c1cnc2cc(C)nn2c1-c1ccccc1	-4%	i	i	2%	-3	-19
COC(=O)c1ccc(OCC2c3cc(OC)c(OC)cc3CCN2C(=O)COc2ccc(Cl)cc2)cc1 (centres undefined)	x	i	i	x	x	x
CCOc1cc(S(=O)(=O)n2ccnc2)ccc1Cl	-6%	u	i	-9%	-2	0
CCCOC(=O)c1c(NC(=O)c2nc3ncccn3n2)sc(C(=O)OCC)c1C	x	i	u	x	x	x
CN(C)CCN1C(=O)c2oc3ccccc3c(=O)c2C1c1cccc(Br)c1 (centres undefined)	-7%	10µM*	i	0%	1	x
COc1ccc(Cl)cc1NS(=O)(=O)c1ccc2[nH]c3c(c2c1)CCCC3	x	i	i	x	x	x
COc1ccccc1C1SCCN1S(=O)(=O)c1cccc(C(F)(F)F)c1 (centres undefined)	3%	16µM*	i	12%	0	-4
COC(=O)CSc1nnc(-c2ccncc2)n1N	0%	i	i	2%	6	2
Cc1cc(NC(=O)CN(C)CC(=O)Nc2ccc(Cl)cc2)no1	-5%	i	i	3%	11	-120*
CCOC(=O)c1sc2c(c1C)c(=O)n(Cc1ccccc1)c(=O)n2CCN(C)C	7%	i	i	2%	19	-109*
O=[N+]([O-])c1ccc2[nH]c(=S)[nH]c2c1	6%	i	i	-2%	0	10
CCOC(=O)N1CCC(NC(=O)c2cc(S(=O)(=O)N3CCc4ccccc43)cn2C)CC1	-1%	3.3µM*	u	0%	7	-3
COc1cc(C(=O)NCc2cc(C)nc3ccccc23)cc(OC)c1OC	0%	i	i	-5%	0	6
O=C(c1ccco1)N(CC1CCCO1)c1nc(-c2ccccc2)cs1 (centres undefined)	26%	23µM*	u	u	-7	-8
COc1ccc(Cl)cc1Nc1nc(NCCO)nc(N2CCCC2)n1	-4%	i	i	18%	-1	-8
COc1ccccc1C(=O)Nc1nnc(SCC(=O)Nc2ccc3c(c2)oc2ccccc23)s1	0%	18µM*	i	3%	-5	11
Cc1cc(NC(=O)Cn2c(=O)n(Cc3ccccc3)c(=O)c3ccccc32)no1	8%	7.3µM*	i	12%	1	-13
N#CC1(NC(=O)COC(=O)c2ccc(Cl)nc2)CCCCC1	3%	i	i	0%	2	-1
CCCCOc1ccc(C2CC(=O)NC2=O)cc1 (centres undefined)	-8%	u	i	-5%	-7	2
SMILES	SW480 rerep	KB-V1 MDR tox	KB-3-1 tox	MCF10A rereplic	hERG WT inh	KCNH2 3.1 inh
C/C(=N\NC(=O)CCCNc1ccccc1)c1ccncc1	-1%	i	i	u	-2	-8
CN(C(=O)CCCN1C(=O)c2ccccc2C1=O)C1CCCCC1	-5%	12µM*	i	4%	-21	8
O=C(O)c1ccc(N(Cc2ccccc2)S(=O)(=O)c2ccccc2)cc1	-9%	i	i	-2%	0	-3
CS(=O)(=O)N(CCc1ccccc1)CC(=O)NCc1ccco1	-6%[9.22 µM]	i	i	1%	6	6
O=C(N/N=C/c1ccc(-c2ccc([N+](=O)[O-])cc2)o1)[C@H]1C[C@@H]1c1ccccc1	8.2µM*	i	i	23µM*	3	-1
O=C(NCc1ccccc1F)c1cccc(S(=O)(=O)N2CCCCC2)c1	15%	4.1µM*	i	2%	17	25
CN(C(=O)c1ccc2c(c1)S(=O)(=O)N=C1CCCCCN12)c1ccccc1	u	i	i	u	4	10
Cc1ccccc1NC(=S)NCc1ccc2[nH]c3c(c2c1)CCCC3	u	i	i	6.5µM*	-12	0
CC(C)(CO)NCC(O)COc1ccc2c(c1)CCC2 (centres undefined)	-1%	i	i	5%	14	2
O=C(Nc1ccc2c(c1)OCO2)C1CCN(S(=O)(=O)c2ccc3c(c2)OCCO3)CC1	29%	u	i	4%	-1	4
COc1ccc(NC(=O)CSc2nnc(-c3ccccn3)n2N)cc1Cl	-6%	16µM*	i	2%	-6	1
CCc1ccc(C(=O)COC(=O)c2cc([N+](=O)[O-])ccc2N2CCOCC2)cc1	10µM*	6.5µM*	u	4.6µM*	3	-12
C[C@@H]1CN([C@@H](C)CO)C(=O)c2cccc(NC(=O)C3CCCCC3)c2O[C@@H]1CN(C)Cc1ccc(Cl)c(Cl)c1	6%	i	i	42%	-2	-18
COCCNC(=O)CSc1nc2ccccc2c(=O)n1CCCC(=O)NCc1ccccc1	3%	16µM*	i	0%	8	0
